Data taken from PubChem BioAssay AID743269 (The Scripps Research Institute Molecular Screening Center, 2014).
Among all 370,000 compounds or so, about 2,400 (0.65%) were called active.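 Rule for the calls: active = inhibition above the screen-wide mean plus 3 SD (cut at about 13% in these data); inactive = the rest.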 The sample as a whole holds a higher share of actives than the screen did.

These molecules were tested on HIV-1 integrase (with human LEDGF/p75) (assay: blockers of LEDGF/p75-dependent integrase strand transfer – biochemical, TR-FRET, high throughput, primary screen (AID 743269;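 note: signal is the Cy5 over europium emission ratio at 671 and 618 nm; 0% = plate median of compound wells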)). Conditions: TR-FRET IN-LEDGF/p75 DNA integration, Eu/Cy5; at 3.7 µM; stronger effect = higher value.

inhibition, active:
CC(C)Cn1c(N)c(C(=O)NCc2cccs2)c2nc3ccccc3nc21 23.8%
O=C1OC(/C=C/c2ccccc2)=NC/1=C/c1ccco1 23.8%
O=C(O)c1ccc(NN=CC2=C(N3CCOCC3)/C(=C/c3ccccc3)CC2)cc1 27.7%
O=C(Nc1nnc(-c2ccco2)o1)c1ccc(S(=O)(=O)N2CCOCC2)cc1 27%
CN(C)c1ccc(N/C=C/C(=O)C(F)(F)F)cc1 51%
CN(C)c1ccc(C(CC(=O)O)C(=O)O)cc1 (stereo unspecified) 18.1%
O=C(CN(C(=O)c1csnn1)c1cccc(Cl)c1)NC1CCCC1 27.8%
COc1ccc2[nH]c3c(C)c4cc[n+](C)cc4c(C)c3c2c1 28%
O=S(=O)(Nc1ccc(O)c2ccccc12)c1ccc(OC(F)(F)F)cc1 16.5%
NC1=CC(=O)C(=O)c2cccnc21 40%
COc1ccc(S(=O)(=O)/N=C2\C=C(NS(=O)(=O)c3ccccc3)C(=O)c3ccccc32)cc1 15.6%
CC(=O)c1nc2ccccc2n1Cc1ccccc1 22.6%
Oc1c(CN2CCOCC2)ccc(CN2CCOCC2)c1O 58%
C=CCN1C(=O)C(O)(CC(=O)c2ccccn2)c2ccccc21 (stereo unspecified) 15.4%
COc1cc(/C=C2\CCCc3c2nc2ccccc2c3C(=O)O)cc(Cl)c1O 30.4%

inhibition, inactive:
CC(=O)O[C@H]1CC[C@@]2(C)[C@@H](CC[C@@H]3[C@@H]2CC[C@]2(C)[C@@H](C(C)(C)O)C[C@@H]32)C1 0.72%
O=C(CSc1nc2sc3c(c2c(=O)n1-c1ccccc1)CCCC3)NN=Cc1ccc(OCc2ccccc2)cc1 -1.95%
CCOC(=O)[C@]12CCCC=C1N(Cc1ccc(OC)cc1)C(=O)[C@@H]2CC(=O)NCc1cccs1 0.74%
CCOC(=O)c1[nH]c(C)c(C(=O)OCC(=O)N2c3ccccc3CC2C)c1C (stereo unspecified) 0.57%
O=[N+]([O-])c1ccc(C=Nc2ccc(Cl)cc2Cl)s1 -0.56%
CN1C(=O)c2cc(NS(C)(=O)=O)ccc2OC[C@@H]2O[C@@H](CC(=O)NCc3ccc(-c4ccccc4)cc3)CC[C@H]21 0.81%
Cc1ccc(C)c(NC(=O)CCS(=O)(=O)c2ccccc2)c1 1.44%
O=C(C1CCN(S(=O)(=O)c2ccccc2)CC1)N1CCN(C2CCCCC2)CC1 -2.53%
O=C(Nc1ccccc1C(=O)N1CCCCC1)c1ccco1 6.1%
CCOC(=O)c1cnc2sccn2c1=O 2.78%
CCC(c1ccc(NC(=O)OC(C)(C)C)cc1)c1cc(OC)cc(OC)c1 (stereo unspecified) -0.14%
COCCn1nnnc1C(c1ccccc1Cl)N1CCN(c2ccccc2OC)CC1 (stereo unspecified) -2.12%
O=C(OC1CC2CC1[C@H]1CCCCN1C2=O)N1CCOCC1 (stereo partly specified) -2.09%
COC(=O)[C@]12C[C@H](CC(=O)NCc3ccccc3)C(=O)N(CCc3ccc(OC)c(OC)c3)C1=C[C@H](C(C)(C)C)O[C@@H]2C -2.49%
O=C(OCCOc1ccccc1Cl)c1cc(S(=O)(=O)N2CCCCC2)ccc1N1CCOCC1 4.88%
COc1ccc(C(=O)CSc2n[nH]c(N)n2)cc1 -3.51%
O=C(Nc1ccc(F)cc1)c1cccnc1N1CCOCC1 1.85%
CC(C)(C)c1ccc(CSc2nnc(-c3cccs3)o2)cc1 -0.85%
COc1ccc(C2C(C#N)=C(N)Oc3n[nH]c(C)c32)cc1CN1CCN(c2ccc(F)cc2)CC1 (stereo unspecified) 6.04%
CCN(C(=O)COC(=O)CCC(=O)c1cccs1)C1CCCCC1 9.09%
CCN(CC)C(=O)CC[C@@H]1CC[C@]2(CCCN(S(=O)(=O)C3CCCCC3)C2)O1 -3.12%
O=C(OC12CCCN(C1)/C(=C/c1cccnc1)C2)C1CCCC1 (stereo unspecified) -0.68%
C#CCCN([C@H](C(=O)OC)C(C)C)S(=O)(=O)c1ccc(F)cc1Br -3.33%
O=C(CCS(=O)(=O)c1ccccc1)Nc1ccc(Cl)c(Cl)c1 -0.44%
CCOc1ccc(NC(=S)NC(=O)/C=C/c2ccc(OC)cc2)c([N+](=O)[O-])c1 5.44%
Cc1ccc(-c2nnc(SCC(=O)Nc3ccc(Oc4ccccc4)cc3)n2Cc2ccco2)cc1 -1.74%
CN(Cc1ccccc1)C(=O)CCNC(=O)Cn1cnc2ccccc2c1=O -0.32%
CN(C(=O)COC(=O)c1cc(=O)[nH]c2ccccc12)C1CCCCC1 -9.3%
COC(=O)C1CN(Cc2cn(Cc3ccc(F)cc3)nn2)CCS(=O)(=O)N1Cc1ccc(Cl)cc1 (stereo unspecified) 0.07%
O=C(NC1CCC1)c1ccc(C#CC2CC2)cn1 0.75%
COCCNC(=S)c1ccc(OC)cc1 -1.56%
O=S1(=O)c2ccc(Br)cc2OC[C@H](Cc2ccccc2)N1Cc1cn(Cc2ccccc2)nn1 -5.3%
Cc1ccc(S(=O)(=O)N[C@H](CO)C(C)C)cc1 4.45%
O=S(=O)(c1ccccc1)N1CCC(c2nc3ccccc3o2)CC1 -3.8%
CC(=O)N1CCc2cc(S(=O)(=O)NCCC(=O)N3CCCC3)ccc21 -3.8%
Cc1ccc(S(=O)(=O)N2CCN(C)CC2)cc1C(=O)NC1CCCCC1 2.41%
O=C(Nc1nnc(-c2ccccc2)o1)c1cccc(S(=O)(=O)N2CCOCC2)c1 4.42%
CCCCOCCCNC(=O)C[C@H]1C[C@@]2(C(=O)OC)C(=C[C@H](COCc3ccccc3)O[C@@H]2C)N(Cc2cccc3ccccc23)C1=O -2.14%
COc1cc(NC(=O)COC(=O)c2cnc(C)cn2)c(C)cc1[N+](=O)[O-] -1.79%
COc1ccc(CN2C/C(=C/c3ccccc3)N3C(=O)C[C@@H](c4ccccc4)N=C23)c(OC)c1 -1.46%
C[C@@H]1ON(C)[C@H]2C[C@H]3c4[nH]c5cccc(-c6ccc7c(c6)OCO7)c5c4CCN3C[C@@H]12 4.41%
COc1ccc(-n2c(COc3ccccc3)nnc2SCC(=O)Nc2ccc3c(c2)OCO3)cc1 -0.67%
COc1ccccc1/C=C/C1=NC(=C\N(C)C)/C(=O)O1 -2.48%
CCOC(=O)N1CCN(C(=O)C[C@H]2C[C@@]3(C(=O)OC)C(=C[C@H](C(C)(C)C)O[C@@H]3C)N(Cc3ccc(Cl)cc3Cl)C2=O)CC1 -2.55%
O=C(Nc1cc2c3c(c1)C1CCCC1CN3CC1CCCC21)c1ccc([N+](=O)[O-])cc1 (stereo unspecified) 0.76%
CCOC(=O)c1ccc(NC(=S)N2CCN(c3ccccn3)CC2)cc1 3.04%
O=S(=O)(c1cc(Cl)ccc1Cl)N1CCN(Cc2ccco2)CC1 -3.53%
O=C(Nc1ccc(Br)cc1)OCCN1C(=O)CCC12CCC(c1ccccc1)CC2 (stereo unspecified) -0.45%
COc1ccc(CN2CCN(Cc3cn(C)nc3-c3ccccc3)CC2CCO)c(C)c1C (stereo unspecified) 3.11%
O=C1Nc2ccccc2OC1CC(=O)N1CCCCCCC1 (stereo unspecified) 0.2%
Cc1ccc(NC(=O)Cc2cccc(F)c2)c(S(=O)(=O)N2CCOCC2)c1 1.83%
COc1ccc(CNC(=O)C(C)NCc2ccccc2Cl)cc1 (stereo unspecified) -0.38%
CC(=O)c1cc(-c2ccc3ccccc3c2)c(=O)n2c1CCC2 0.07%
COc1ccc(Cn2ccc3ccc(-c4ccc5ccn(Cc6ccccc6C)c5c4)cc32)cc1 -3.41%
O=C(NCc1cccs1)C1CCCN(S(=O)(=O)c2ccc([N+](=O)[O-])cc2)C1 (stereo unspecified) 4.07%
CN(C)S(=O)(=O)c1cccc(C(=O)N/N=C\c2ccco2)c1 -0.56%
COc1ccc(S[C@]2(C(=O)N(C)C)CC(=O)N(c3ccc(OC)cc3)[C@@H]2c2ccc(OC)cc2)cc1 2.73%
O=C(CC1(O)C(=O)N(CN2CCOCC2)c2ccccc21)c1ccccc1 (stereo unspecified) 3.55%
O=C(c1c[nH]c2ccccc12)N1CCC(Oc2cccnc2)CC1 8.82%
C=C(C)C1CC23C(=O)C4(C(=O)c5ccccc5)C[C@@]5(C)CCC(CC2C1(C)C)(C4=O)C35OC (stereo partly specified) -2.25%
COc1ccc([C@H]2OC(=O)C[C@H]2C(=O)N2CCN(c3ccccc3F)CC2)cc1OC 1.9%
Cc1cc(C)nc(NC(=S)N2CCN(c3ccc(C(F)(F)F)cn3)CC2)c1 4.81%
CCOC(=O)[C@]12CCCC=C1N(Cc1ccc(OC)cc1)C(=O)[C@@H]2CC(=O)N1CCOCC1 4.73%
CCN1CCN(C(=O)C2CCN(S(=O)(=O)c3cc(Cl)ccc3Cl)CC2)CC1 1.63%
COC(=O)c1cccc(Cn2ccc3ccc(-c4ccc5ccn(C(=O)C6CCCCC6)c5c4)cc32)c1 0.91%
COc1cccc(CNC(=O)C2CCCN(c3nc4ccccc4o3)C2)c1OC (stereo unspecified) 3.24%
CCN(CC)S(=O)(=O)c1cc(C(=O)Nc2ccccn2)ccc1C 1.24%
CC(C)C(C#CC1CC1)N(Cc1ccc2c(c1)OCO2)C(N)=NC(=O)/C=C/c1cccc(C(F)(F)F)c1 (stereo unspecified) -0.12%
CCC(NC(=O)C1C2C=CC3(CN(Cc4ccccc4)C(=O)C13)O2)c1ccccc1 (stereo unspecified) -1.5%
Cc1nc2c(C(=O)NCc3cccs3)cnn2c(C)c1Cc1ccc(F)cc1 -1.76%
Cc1cc(NC(=O)COC(=O)/C=C/c2ccc(C)o2)no1 -2.47%
